# Test results taken from PubChem BioAssay (EPA / NIEHS).
# Records with an inconclusive call do not appear. Calls of active or inactive are those of the source. Rule for the calls, unless noted: active = hit-call score of the fitted dose curve at least 0.9, where 1 is the maximum; inactive = score below 0.9.
# Test: IUF_NPC2a_radial_glia_migration_72hr: Leibniz Research Institute for Environmental Medicine (IUF) 72-hour Neural Progenitor Cell Migration Assay for Radial Glia Migration (NPC2a) (AID 2284299)
# Method in brief: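 Readout: mean of four manual brightfield measurements of radial glia migration distance (um) at 72 h. hNPC spheres (0.3 mm) exposed to 7 compound concentrations plus solvent control on PDL/laminin, 37C, 5% CO2; activity fitted relative to DMSO.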
SMILES,outcome,AC50
CNC(=O)ON=CC(C)(C)SC,inactive,–
CC(C)(C)c1ccc(CSc2cnn(C(C)(C)C)c(=O)c2Cl)cc1,inactive,–
CCOc1cc(Oc2ccc(C(F)(F)F)cc2Cl)ccc1[N+](=O)[O-],inactive,–
CN(C)C(=S)SSC(=S)N(C)C,–,11.4 µM (active)
Cc1ccc(-c2c(Cl)nc(C#N)n2S(=O)(=O)N(C)C)cc1,–,25.9 µM (active)
C=CC1(C)OC(=O)N(c2cc(Cl)cc(Cl)c2)C1=O (centres undefined),inactive,–
CCOC(=O)CC(SP(=S)(OC)OC)C(=O)OCC (centres undefined),inactive,–
COP(N)(=O)SC (centres undefined),inactive,–
CCCCOC(=O)c1ccccc1C(=O)OCCCC,inactive,–
CCCCC(CC)COC(=O)c1ccccc1C(=O)OCC(CC)CCCC (centres undefined),inactive,–
COC(=O)N(OC)c1ccccc1COc1ccn(-c2ccc(Cl)cc2)n1,–,3.44 µM (active)
CO/C=C(/C(=O)OC)c1ccccc1Oc1cc(Oc2ccccc2C#N)ncn1,inactive,–
N#Cc1nn(-c2c(Cl)cc(C(F)(F)F)cc2Cl)c(N)c1S(=O)C(F)(F)F (centres undefined),inactive,–
COP(=S)(OC)Oc1nc(Cl)c(Cl)cc1Cl,inactive,–

# Test: IUF_NPC2b_neuronal_migration_120hr: Leibniz Research Institute for Environmental Medicine (IUF) 120-hour Neural Progenitor Cell Migration Assay for Neuron Migration (NPC2b) (AID 2284300)
# Method in brief: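 0.3 mm hNPC spheres on poly-D-lysine/laminin in N2 differentiation medium exposed 120 h, half-medium refresh day 3; 7 concentrations, DMSO max 0.1%. Neuron (TUBB3) distance from sphere core by ICC imaging, normalised to radial glia migration.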
SMILES,outcome,AC50
CNC(=O)ON=CC(C)(C)SC,inactive,–
CC(C)(C)c1ccc(CSc2cnn(C(C)(C)C)c(=O)c2Cl)cc1,inactive,–
CCOc1cc(Oc2ccc(C(F)(F)F)cc2Cl)ccc1[N+](=O)[O-],inactive,–
CN(C)C(=S)SSC(=S)N(C)C,–,58.7 µM (active)
Cc1ccc(-c2c(Cl)nc(C#N)n2S(=O)(=O)N(C)C)cc1,–,30.8 µM (active)
C=CC1(C)OC(=O)N(c2cc(Cl)cc(Cl)c2)C1=O (centres undefined),inactive,–
CCOC(=O)CC(SP(=S)(OC)OC)C(=O)OCC (centres undefined),inactive,–
COP(N)(=O)SC (centres undefined),inactive,–
CCCCOC(=O)c1ccccc1C(=O)OCCCC,inactive,–
CCCCC(CC)COC(=O)c1ccccc1C(=O)OCC(CC)CCCC (centres undefined),inactive,–
COC(=O)N(OC)c1ccccc1COc1ccn(-c2ccc(Cl)cc2)n1,inactive,–
CO/C=C(/C(=O)OC)c1ccccc1Oc1cc(Oc2ccccc2C#N)ncn1,inactive,–
N#Cc1nn(-c2c(Cl)cc(C(F)(F)F)cc2Cl)c(N)c1S(=O)C(F)(F)F (centres undefined),inactive,–
COP(=S)(OC)Oc1nc(Cl)c(Cl)cc1Cl,inactive,–

# Test: IUF_NPC4_neurite_length_120hr: Leibniz Research Institute for Environmental Medicine (IUF) 120-hour Neuronal Morphology Assay for Neurite Length (NPC4) (AID 2284302)
# Method in brief: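 hNPC spheres (0.3 mm, fetal brain GW 16-19) on PDL/laminin, DMEM:F12 3:1 + 1% N2, 37C 5% CO2; 7 concs + solvent control, day 0-5, half medium change d3; fix 120 h, TUBB3 ICC, mean neurite length um vs DMSO.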
SMILES,outcome,AC50
CNC(=O)ON=CC(C)(C)SC,inactive,–
CC(C)(C)c1ccc(CSc2cnn(C(C)(C)C)c(=O)c2Cl)cc1,inactive,–
CCOc1cc(Oc2ccc(C(F)(F)F)cc2Cl)ccc1[N+](=O)[O-],inactive,–
CN(C)C(=S)SSC(=S)N(C)C,–,17.7 µM (active)
Cc1ccc(-c2c(Cl)nc(C#N)n2S(=O)(=O)N(C)C)cc1,–,12.5 µM (active)
C=CC1(C)OC(=O)N(c2cc(Cl)cc(Cl)c2)C1=O (centres undefined),inactive,–
CCOC(=O)CC(SP(=S)(OC)OC)C(=O)OCC (centres undefined),inactive,–
COP(N)(=O)SC (centres undefined),inactive,–
CCCCOC(=O)c1ccccc1C(=O)OCCCC,inactive,–
CCCCC(CC)COC(=O)c1ccccc1C(=O)OCC(CC)CCCC (centres undefined),inactive,–
COC(=O)N(OC)c1ccccc1COc1ccn(-c2ccc(Cl)cc2)n1,–,0.328 µM (active)
CO/C=C(/C(=O)OC)c1ccccc1Oc1cc(Oc2ccccc2C#N)ncn1,inactive,–
N#Cc1nn(-c2c(Cl)cc(C(F)(F)F)cc2Cl)c(N)c1S(=O)C(F)(F)F (centres undefined),–,13.5 µM (active)
COP(=S)(OC)Oc1nc(Cl)c(Cl)cc1Cl,inactive,–

# Test: IUF_NPC5_oligodendrocyte_differentiation_120hr: Leibniz Research Institute for Environmental Medicine (IUF) 120-hour Oligodendrocyte Differentiation Assay (NPC5) (AID 2284304; active = hit-call score of the fitted dose curve at least 0.9, where 1 is the maximum;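 note: primary human fetal neural progenitor spheres plated to migrate and differentiate; share of O4-positive cells among Hoechst nuclei found by CNN image analysis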)
# Method in brief: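 Human fetal neural progenitor spheres (0.3 mm) plated on poly-D-lysine/laminin in N2 differentiation medium and exposed for 120 h at 7 concentrations, with half-medium renewal at day 3. O4-positive cells identified by CNN, expressed as percent of Hoechst nuclei.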
SMILES,outcome,AC50
CNC(=O)ON=CC(C)(C)SC,inactive,–
CC(C)(C)c1ccc(CSc2cnn(C(C)(C)C)c(=O)c2Cl)cc1,–,0.0866 µM (active)
CCOc1cc(Oc2ccc(C(F)(F)F)cc2Cl)ccc1[N+](=O)[O-],–,5.26 µM (active)
CN(C)C(=S)SSC(=S)N(C)C,–,26 µM (active)
Cc1ccc(-c2c(Cl)nc(C#N)n2S(=O)(=O)N(C)C)cc1,–,33.9 µM (active)
C=CC1(C)OC(=O)N(c2cc(Cl)cc(Cl)c2)C1=O (centres undefined),inactive,–
COP(N)(=O)SC (centres undefined),inactive,–
CCCCC(CC)COC(=O)c1ccccc1C(=O)OCC(CC)CCCC (centres undefined),inactive,–
COC(=O)N(OC)c1ccccc1COc1ccn(-c2ccc(Cl)cc2)n1,–,2.16 µM (active)
CO/C=C(/C(=O)OC)c1ccccc1Oc1cc(Oc2ccccc2C#N)ncn1,inactive,–
N#Cc1nn(-c2c(Cl)cc(C(F)(F)F)cc2Cl)c(N)c1S(=O)C(F)(F)F (centres undefined),–,1.99 µM (active)
COP(=S)(OC)Oc1nc(Cl)c(Cl)cc1Cl,inactive,–

# Test: IUF_NPC4_neurite_area_120hr: Leibniz Research Institute for Environmental Medicine (IUF) 120-hour Neuronal Morphology Assay for Neurite Area (NPC4) (AID 2284305; active = hit-call score of the fitted dose curve at least 0.9, where 1 is the maximum)
# Method in brief: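 hNPC spheres on PDL/laminin, N2 medium, 37C/5% CO2; dosed day 0, half-medium refresh day 3; fixed 120 h; TUBB3/Hoechst ICC, high-content imaging; neurite area = mean pixels per neuron (nuclei excluded); DMSO baseline, max 0.1%.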
SMILES,outcome,AC50
CNC(=O)ON=CC(C)(C)SC,inactive,–
CC(C)(C)c1ccc(CSc2cnn(C(C)(C)C)c(=O)c2Cl)cc1,inactive,–
CCOc1cc(Oc2ccc(C(F)(F)F)cc2Cl)ccc1[N+](=O)[O-],inactive,–
CN(C)C(=S)SSC(=S)N(C)C,–,27.5 µM (active)
Cc1ccc(-c2c(Cl)nc(C#N)n2S(=O)(=O)N(C)C)cc1,–,26.1 µM (active)
CCOC(=O)CC(SP(=S)(OC)OC)C(=O)OCC (centres undefined),inactive,–
COP(N)(=O)SC (centres undefined),inactive,–
COC(=O)N(OC)c1ccccc1COc1ccn(-c2ccc(Cl)cc2)n1,–,0.167 µM (active)
CO/C=C(/C(=O)OC)c1ccccc1Oc1cc(Oc2ccccc2C#N)ncn1,inactive,–
N#Cc1nn(-c2c(Cl)cc(C(F)(F)F)cc2Cl)c(N)c1S(=O)C(F)(F)F (centres undefined),–,14.3 µM (active)
